Experimental data taken from PubChem BioAssay AID640 (Columbia University Molecular Screening Center, 2007).
The campaign covered roughly 96,000 compounds. About 200 (0.21%) were called active. The list comes from a sample in which actives are over-represented; it also holds similar structures and randomly drawn compounds. Unmarked numbers belong to inactive results.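 Rule for the calls: active = inhibition at 2 µM at or above a set limit, the screen mean plus 3 SD (cut at about 24% in these data); inactive = the rest.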

These compounds were tested against Tyrosine-protein phosphatase non-receptor type 22 (Homo sapiens) (UniProt Q9Y2R2) (assay: PTPN22 phosphatase inhibitors, primary screen, biochemical, DiFMUP fluorescence, 2 µM (AID 640;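 note: 0% = DMSO with enzyme and 100% = enzyme fully blocked by orthovanadate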)). Conditions: recombinant LYP catalytic domain, at 2 µM, active compounds read high.
Chain of Tyrosine-protein phosphatase non-receptor type 22 (Homo sapiens) (Q9Y2R2 whole entry, looked up, the tested form may be a part): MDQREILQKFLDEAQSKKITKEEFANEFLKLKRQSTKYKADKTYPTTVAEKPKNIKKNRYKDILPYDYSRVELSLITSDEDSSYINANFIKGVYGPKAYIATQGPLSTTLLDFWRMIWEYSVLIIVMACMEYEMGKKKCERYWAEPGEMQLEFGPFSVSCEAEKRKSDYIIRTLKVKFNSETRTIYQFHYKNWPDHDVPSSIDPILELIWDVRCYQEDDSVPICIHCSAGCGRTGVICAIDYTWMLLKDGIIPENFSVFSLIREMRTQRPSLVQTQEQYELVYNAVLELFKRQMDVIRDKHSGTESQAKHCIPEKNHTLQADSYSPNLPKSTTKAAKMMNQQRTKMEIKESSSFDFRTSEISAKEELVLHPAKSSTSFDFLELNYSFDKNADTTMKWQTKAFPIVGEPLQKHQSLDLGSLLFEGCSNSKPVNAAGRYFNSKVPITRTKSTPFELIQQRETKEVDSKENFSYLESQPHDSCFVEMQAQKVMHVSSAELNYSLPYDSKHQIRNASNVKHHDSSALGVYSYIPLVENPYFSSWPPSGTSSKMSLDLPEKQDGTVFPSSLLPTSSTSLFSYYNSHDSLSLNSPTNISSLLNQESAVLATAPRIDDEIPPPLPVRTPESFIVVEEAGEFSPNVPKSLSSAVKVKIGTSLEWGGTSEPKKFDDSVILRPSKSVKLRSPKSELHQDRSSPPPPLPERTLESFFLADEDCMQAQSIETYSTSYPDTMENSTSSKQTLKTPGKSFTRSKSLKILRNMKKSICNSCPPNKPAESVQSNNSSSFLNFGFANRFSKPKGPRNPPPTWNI

SMILES | inhibition
O=C(/C=C/Sc1ncn[nH]1)c1ccc(Cl)cc1 | -5.9%
O=C(c1cccc(F)c1)N1CCN(c2ccc([N+](=O)[O-])c(N3CCCCC3)c2)CC1 | 8.1%
O=c1onc(-c2cccs2)n1Cc1ccccc1 | 6.3%
Cc1ccc2c(Cl)c(C(=O)NCCCn3ccnc3)sc2c1 | -1.4%
Cc1ccc(N2CCN(/N=C/c3cccs3)CC2)cc1 | 9.9%
O=[N+]([O-])c1ccc(N2CCN(S(=O)(=O)c3ccc4ccccc4c3)CC2)cc1NCc1ccco1 | 4.1%
O=C(N/N=C/c1ccsc1)c1cc(O)cc(O)c1 | 4.4%
O=C(/C=C/c1ccccc1)N/C(=C/c1ccccc1)C(=O)Nc1ccccc1O | 10%
CCCCNC(=O)C1(c2ccc(OC)cc2)CCOCC1 | 6.4%
CC(=O)NC1(c2cccc(F)c2)CCN(CC(=O)NC(C)C)CC1 | -6.7%
Cn1cc([N+](=O)[O-])c(C(=O)Nc2ccc3c(c2)OCCO3)n1 | 3.8%
COC(=O)CSc1nnc(-c2cccnc2)o1 | 4.2%
O=C1N=C(N2CCOCC2)S/C1=C\C=C/c1ccccc1 | 0.2%
O=C(/C=C/NNC(=O)c1cccc(Br)c1)c1ccccc1 | 5.3%
c1ccc(CC2CCN(c3nc4ccccc4n4cnnc34)CC2)cc1 | 7.3%
CCSc1nnc(NC(=O)Cc2ccccc2OC)s1 | 15.4%
Cc1ccc(NC(=O)CSCC(=O)N2CCOCC2)cc1 | -3.1%
CC1=NN(C(C)C)C(=O)C1 | 1.5%
COCc1cc(C(C)=O)ccc1OC | 7.3%
Cc1cc([N+](=O)[O-])c(NC2CCCCC2)c([N+](=O)[O-])c1 | 6.5%
N#Cc1ccccc1CN1C(=O)S/C(=C/c2cccn2-c2cccc(C(=O)O)c2)C1=O | 32.6% (active)
CC(=O)Oc1ccc(C(C)=O)c2c1OCCO2 | -11.9%
CCOC(=O)c1[nH]c(C)c(C(=O)OCC(=O)N2c3ccccc3CC2C)c1C (stereo not given) | 2.3%
Cc1nc2cc(NC(=O)NCc3ccccc3)ccc2o1 | -5.6%
Cc1noc(COc2ccccc2OCc2onc(C)c2Cl)c1Cl | -6.2%

SMILES | inhibition
COC(=O)c1c(CCl)noc1C(=O)NC(C)C | -0.4%
O=C(CN1CCN(S(=O)(=O)c2ccc(Cl)s2)CC1)NCc1ccc(Cl)cc1 | -18.4%
COc1ccc(Cc2nnc(SCC(=O)c3cccc([N+](=O)[O-])c3)n2C)cc1 | 15.2%
CCOC(=O)C(Sc1ncc(C#N)c(N)n1)C(C)C (stereo not given) | 4.5%
CCOC(=O)C1=C(CSc2nnnn2C)N(C)C(=O)NC1c1ccccc1 (stereo not given) | 6.4%
CCOc1c2ccc(C(=O)NCc3ccc4c(c3)OCO4)cc2nn1C | -4.3%
CC(C)(C)c1ccc(C(=O)NCC(=O)OCN2C(=O)c3ccccc3C2=O)cc1 | -8.4%
Cc1ccc(S(=O)(=O)N(CC(=O)N2CCc3ccccc3C2)c2cccc(Cl)c2)cc1 | 4.6%
CC1CCCCN1S(=O)(=O)c1ccc(C(=O)Nc2nnc(-c3cccs3)o2)cc1 (stereo not given) | 17.2%
CC(=O)c1c(C)[nH]c(C(=O)NCc2ccc(C)cc2)c1C | 3.9%
COCC(=O)Nc1ccc(Br)cc1 | -3.3%
Cc1cc2cc3c(N)[nH]nc3nc2cc1C | -13.7%
CCOC(=O)NNC(=O)c1ccc(Cl)cc1 | -7.6%
Oc1ccc2ccc3cccc[n+]3c2c1 | 2.8%
Cc1cc2nc(SCCN3CCOCC3)[nH]c2cc1C | -1%
COc1ccccc1NC(=O)CSc1nnc(C)n1CC1CCCO1 (stereo not given) | -14.6%
CN(C)c1nc(N)nc(CSc2ccccn2)n1 | -6.7%
Cc1csc2ncc(C(=O)N(Cc3ccccc3)c3ccccn3)c(=O)n12 | -3.8%
CCOC(=O)C1CN(S(=O)(=O)c2ccc(F)cc2)C1 | 8.4%
O=C(c1cccc2ccccc12)N1CCN(c2ccccc2F)CC1 | -10.2%
Cc1ccc(-c2nc3ccccc3[nH]2)cc1NC(=O)c1sc2ccccc2c1Cl | 24.6% (active)
CC(C)c1nc(-c2ccccn2)no1 | 4%
COc1cccc(NC(=O)CN2CCN(c3nc(-c4cccc(OC)c4)cs3)CC2)c1 | 8.7%
CCCCCCc1cc2cc(-c3nnc(-c4cccc(OC)c4)o3)c(=O)oc2cc1O | 30.9% (active)
Cc1ccc(-n2c(C)cc(/C=N/Nc3ccc([N+](=O)[O-])cn3)c2C)c(C)c1 | 11.5%

SMILES | inhibition
COC(=O)CNC(c1ccccc1Cl)c1cc(Br)ccc1NC(=O)CCN1CCOCC1 (stereo not given) | 7.7%
Fc1ccccc1COc1ccccc1CNCc1ccncc1 | 4.4%
Cc1cc2c(cc1C)N(C(=O)CN1C(=O)c3ccccc3C1=O)C(C)(C)c1ssc(=S)c1-2 | 2.3%
C=CCOC(=O)C1=C(C)NC(SCC(=O)OCC)=C(C#N)C1c1ccc(C)cc1 (stereo not given) | -1.5%
CCOc1ccc(N=C2NC(=O)S/C2=C\c2ccc(O)cc2)cc1 | -3.4%
Cc1cc(=O)oc2cc(OCC3CC(c4ccccc4Cl)=NO3)ccc12 (stereo not given) | 0.4%
O=C(NCc1ccco1)C1(c2ccc(Cl)cc2)CCCC1 | -8.9%
Cc1cccc(-n2ncc(C#N)c2-n2cccc2)c1 | -13.4%
CS(=O)(=O)N(CC(=O)Nc1ccc(Cl)c(Cl)c1)C1CCCCC1 | -10%
COc1ccc(CN2CCn3ncc(C(=O)Nc4ccc(Cl)cc4Cl)c3C2=O)cc1 | -3.3%
COc1ccc(/C=N/Nc2nc3ccccc3c(=O)[nH]2)cc1 | 2.7%
CCC(=O)Oc1cccc(C(=O)Nc2ccc(-c3nnc(-c4ccco4)o3)cc2)c1 | 8.1%
CON(C)S(=O)(=O)c1ccc2c(c1)NC(=O)C1CCCN21 (stereo not given) | 6.3%
Cc1ccc2oc(=O)c3cnn(CC(=O)N(Cc4ccco4)C4CCCCC4)c3c2c1 | 3.6%
Cc1ccc2nc(SC(C)C(=O)NCc3ccco3)[nH]c2c1 (stereo not given) | -3.6%
O=C(c1ccc2c(c1)OCO2)N1CCN(C(=O)c2ccco2)CC1 | -5%
COc1ccc(/C(O)=C2\C(=O)C(=O)N(Cc3ccco3)C2c2ccc(OC)cc2OC)cc1 (stereo not given) | 3%
COc1ccc(-c2noc(CSc3ccc(C)cc3)n2)cc1 | 6.7%
CSc1cc(C)n(-c2ccccc2C)c(=S)c1C(C)=O | -1.3%
Cn1nc(C(F)(F)F)c2cc(NC(=O)OCC(C)(C)C)sc21 | -3.4%
Cc1nn(C(C)CC(=O)O)c(C)c1C (stereo not given) | 7.9%
COc1ccc(CNCCCO)cc1OC | 2.8%
CC1(C)NC(=O)N(CCCCSc2ccc(Cl)cc2)C1=O | 3.1%
COC(=O)C1=C(Nc2ccc(C)cc2)C=C(C)C(C(=O)OC)C1c1ccc(F)cc1 (stereo not given) | -3.3%
CCCCc1nnc(NC(=O)CS(=O)(=O)Cc2ccccc2)s1 | 3.6%

SMILES | inhibition
CCC(C)NC(=O)CSC1=Nc2ccccc2C2=NC(CCC(=O)NCc3ccco3)C(=O)N12 (stereo not given) | 6.7%
Cc1ccc(CN(C(=O)c2sc3ccccc3c2Cl)C2CCS(=O)(=O)C2)cc1 (stereo not given) | 3.5%
COc1ccc(Nc2cc(=O)oc3ccccc23)cc1 | 5%
O=C(CNC(=O)OCc1ccccc1)Oc1cc2oc(=O)cc(-c3ccccc3)c2cc1Cl | 7.8%
COC(=O)c1ccc(C2C(Oc3ccccc3C)C(=O)N2CCc2ccc(OC)c(OC)c2)cc1 (stereo not given) | -11.5%
Cc1oc(-c2ccccc2Cl)[n+]([O-])c1C | -4.8%
O=C1CCCC2=C1C(c1ccccc1)n1c(s/c(=C/c3cccc(F)c3)c1=O)=N2 (stereo not given) | 3.1%
Clc1ccc(C2=CSC3=Nc4cccc5cccc(c45)N23)cc1 | 13.9%
O=C(Nc1cccc2ncccc12)C(Cl)(Cl)Cl | -4%
CC(C)(C)NC(=O)CN(Cc1cccs1)C(=O)CNS(=O)(=O)c1ccccc1 | -1.7%
CCCCNCc1ccc(SC)cc1 | -8.8%
Cn1c(=O)c2c(nc(N3CCOCC3)n2CCNC2=NCCC2)n(C)c1=O | -6.1%
CCSc1nc(-c2ccc(OC)cc2)cc(-c2ccc(OC)cc2)c1C#N | -15.9%
O=C(Nc1ccccc1[N+](=O)[O-])C1C(c2ccccc2)=C1c1ccccc1 | -0.6%
COc1ccc(NC(=O)CSc2nc(N)c(-c3ccccc3)c(=O)[nH]2)cc1 | -3.5%
COCCN(C(=O)c1ccco1)c1nnc(-c2ccc(OC)cc2)s1 | 10.8%
COc1ccc(/C(O)=C2/C(=O)C(=O)N(CC3CCCO3)C2c2ccc(OC)c(OC)c2)cc1 (stereo not given) | -1.4%
C=CCN1C(=O)C(Cc2cccc(Cl)c2)S/C1=N/N=C/c1ccco1 (stereo not given) | 8.9%
COc1ccc2oc(=O)c(C(=O)NCc3ccccn3)cc2c1 | -1.3%
O=C(Nc1ccc2sc3ccccc3c(=O)c2c1)c1ccccc1Cl | 1.6%
Cc1cnc(NC(=O)C2CCCC2)s1 | -5.5%
CCN1CCN(C(=O)/C=C\C(=O)O)CC1 | -7%
Cn1nnnc1SCC(=O)Nc1ccccc1C(=O)NC1CC1 | 11.6%
CCNC(=S)N1CCN(C(=O)c2ccco2)CC1 | -9.6%
CCC(=O)NCCc1nc2ccccc2n1CC | -1%
